For three compounds, outcome and AC50 results are on record in PubChem BioAssay (EPA / NIEHS).

Activity calls are given as the source filed them. Rule for the calls: active = hit-call score of the fitted dose curve at least 0.9, where 1 is the maximum; inactive = score below 0.9.

Assay [1] deals with Bile acid receptor (Homo sapiens) (UniProt Q96RI1). Put plainly: ATG_IR1_CIS: Attagene CIS-FACTORIAL HepG2 Assay for human Nuclear Receptor Subfamily 1 Group H Member 4 (NR1H4), IR1 submotif (AID 2282946). The following applies: IR1 reporter transcription, actives raise or lower the signal. The procedure, abridged: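 Cells (human HepG2) carry transiently transfected cis-promoter reporter transcription units. Compounds are incubated 24 h, total RNA is reverse-transcribed and amplified, and labelled fragments are resolved by capillary electrophoresis. Curves use DMSO as baseline.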

Assay [2] in a line: ATG_GRE_CIS: Attagene CIS-FACTORIAL HepG2 Assay for human Glucocorticoid Response Elements (GRE) (AID 2282947). As to conditions: HepG2 GRE cis-reporter, Attagene multiplex mRNA; actives raise or lower the signal. The procedure, abridged: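 Assay uses human hepatoma HepG2 cells transfected with cis-promoter reporter units, exposed 24 h. mRNA from reporters detected by RT-PCR plus capillary electrophoresis; DMSO serves as negative control and baseline.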

Assay [3] is described as follows: ATG_ISRE_CIS: Attagene CIS-FACTORIAL HepG2 Assay for human Interferon Regulatory Factor 1 (IRF1) binding to an Interferon-Stimulated Response Element (ISRE) (AID 2282948). The following applies: HepG2 ISRE cis-reporter (Attagene), mRNA transcription readout; actives raise or lower the signal. The method in brief:
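Quantitation relies on labelled RT-PCR fragments separated by capillary electrophoresis. Human HepG2 cells bearing cis-promoter reporter constructs were treated 24 h; DMSO served as baseline for bidirectional fitting.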

Assay [4] in a line: ATG_M_32_CIS: Attagene CIS-FACTORIAL HepG2 Assay for M32 Transcription Factor (Internal Marker) (AID 2282949).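 Note: background control marker of the multiplexed CIS panel rather than a real target.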 As to conditions: HepG2 Attagene cis-factorial M32 reporter, mRNA; actives raise or lower the signal. The procedure, abridged:
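Internal background marker read-out: RT-PCR/capillary electrophoresis fluorescence of reporter transcripts from transiently transfected HepG2 cells after 24 h chemical exposure. Activity fitted bidirectionally relative to DMSO negative control.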

A short description of assay [5]: ATG_M_06_CIS: Attagene CIS-FACTORIAL HepG2 Assay for M06 Transcription Factor (Internal Marker) (AID 2282950). As to conditions: HepG2 Attagene CIS-FACTORIAL M06 internal marker reporter; actives raise or lower the signal. The procedure, abridged: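 Cells (HepG2, transiently carrying cis-driven reporter units) receive chemical for 24 h before RNA isolation. Reporter cDNA is PCR-amplified, FAM-labelled by primer extension, HpaI-digested and sized on a capillary analyser.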

Assay [6] addresses Hypoxia-inducible factor 1-alpha (Homo sapiens) (UniProt Q16665). Put plainly: ATG_HIF1a_CIS: Attagene CIS-FACTORIAL HepG2 Assay for human Hypoxia Inducible Factor 1 (HIF1A) (AID 2282951). As to conditions: HepG2 Attagene cis-factorial HIF1a reporter transcription; actives raise or lower the signal. The method in brief: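 Measures endogenous transcription-factor activity through cis-regulated reporter mRNA in HepG2. Cells dosed 24 h; transcripts quantified by RT-PCR with 6-FAM-labelled products separated by capillary electrophoresis; DMSO serves as negative control.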

Assay [7] deals with Hepatocyte nuclear factor 6 (Homo sapiens) (UniProt Q9UBC0). Put plainly: ATG_HNF6_CIS: Attagene CIS-FACTORIAL HepG2 Assay for human Hepatocyte Nuclear Factor 6 (HNF6) (AID 2282952). As to conditions: HepG2 Attagene cis-factorial HNF6 reporter transcription; actives raise or lower the signal. The procedure, abridged: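 Transiently transfected HepG2 cells expressing cis-regulated reporter transcription units were exposed to chemical for 24 h in a 24-well format. Reporter transcript abundance was determined by fluorescence capillary electrophoresis.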

Assay [8] addresses Heat shock factor protein 1 (Homo sapiens) (UniProt Q00613). The assay can be described thus: ATG_HSE_CIS: Attagene CIS-FACTORIAL HepG2 Assay for human Heat Shock Transcription Factor 1 (HSE) (AID 2282953). As to conditions: HepG2 HSE cis-reporter, Attagene RNA transcription; actives raise or lower the signal. The procedure, abridged: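 Liver-derived HepG2 cells carry transiently introduced multiple reporter units governed by cis promoters. Reporter RNA measured 24 h post-dose through reverse transcription, PCR amplification, fluorescent labelling and capillary electrophoresis, normalised to DMSO.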

A short description of assay [9]: ATG_MRE_CIS: Attagene CIS-FACTORIAL HepG2 Assay for human Metal Responsive Element (MRE) (AID 2282954). As to conditions: HepG2 MRE cis-reporter transcription, Attagene multiplex; actives raise or lower the signal. The method in brief: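 After a 24 h chemical exposure, transiently transfected HepG2 cells yield RNA whose reporter sequences are amplified, FAM-labelled and sized by capillary electrophoresis. Curves are fitted bidirectionally relative to DMSO.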

The nature of assay [10]: ATG_PBREM_CIS: Attagene CIS-FACTORIAL HepG2 Assay for human Phenobarbital-responsive Enhancer Module (PBREM) (AID 2282955). The following applies: HepG2 PBREM cis-reporter, Attagene multiplexed transcription; actives raise or lower the signal. The procedure, abridged: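 Fluorescence of labelled reporter cDNA fragments, resolved by capillary electrophoresis, gives mRNA induction in transfected HepG2 cells treated for 24 h; DMSO serves as negative control and baseline.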

Assay [11] concerns the target Paired box protein Pax-6 (Homo sapiens) (UniProt P26367). Put plainly: ATG_Pax6_CIS: Attagene CIS-FACTORIAL HepG2 Assay for human Paired Box 6 (PAX6) (AID 2282956). The following applies: HepG2 CIS-FACTORIAL PAX6 reporter transcription, RNA readout; actives raise or lower the signal. The procedure, abridged:
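After twenty-four hours of chemical exposure, transfected HepG2 cells are harvested for RNA. Cis-promoter reporter transcripts are amplified, fluorescently labelled and sized by capillary electrophoresis, with gain and loss of signal scored against DMSO.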

Assay [12] in a line: ATG_PXRE_CIS: Attagene CIS-FACTORIAL HepG2 Assay for human Pregnane X Receptor Element (PXRE) (AID 2282957). The following applies: HepG2 Attagene CIS-FACTORIAL PXRE reporter, mRNA; actives raise or lower the signal. The procedure, abridged: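 Cis-element reporter mRNA in human hepatoma HepG2 cells is measured 24 h post-dosing by RT-PCR, primer-extension labeling and capillary electrophoresis; gain or loss of signal is fitted relative to DMSO.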

The nature of assay [13]: ATG_PPRE_CIS: Attagene CIS-FACTORIAL HepG2 Assay for human Peroxisome Proliferator-activated Response Element (PPRE) (AID 2282958). The following applies: HepG2 PPRE cis-element reporter, Attagene transcription factor profiling; actives raise or lower the signal. The procedure, abridged: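 Cells are first transfected transiently with the multiplexed reporter library, then dosed for 24 h. Total RNA is reverse-transcribed, amplified, fluorescently end-labeled and HpaI-cut before capillary electrophoresis; activity is fitted bidirectionally against DMSO controls.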

The nature of assay [14]: ATG_RORE_CIS: Attagene CIS-FACTORIAL HepG2 Assay for human RAR-related Orphan Receptor Element (RORE) (AID 2282959). The following applies: HepG2 Attagene cis-factorial RORE reporter, mRNA; actives raise or lower the signal. The method in brief: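 Cells were HepG2 carrying transfected cis-regulated reporter constructs, dosed for 24 hours. Total RNA was reverse-transcribed and reporter cDNA amplified, fluorescently labeled and sized by capillary electrophoresis. Activity was fitted bidirectionally relative to DMSO.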

Assay [15] can be described thus: ATG_Sox_CIS: Attagene CIS-FACTORIAL HepG2 Assay for human SRY-box transcription factor (SOX) (AID 2282960). As to conditions: HepG2 Attagene cis-factorial SOX reporter, mRNA; actives raise or lower the signal. The procedure, abridged:
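Transient MRTU transfection of HepG2; 24 h compound incubation; TriZol RNA, oligo(dT) RT, PCR, 6-FAM primer extension, HpaI cut, CE. Bidirectional fit, DMSO = baseline.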

The target of assay [16] is Transcription factor Sp1 (Homo sapiens) (UniProt P08047). The assay can be described thus: ATG_Sp1_CIS: Attagene CIS-FACTORIAL HepG2 Assay for human Specificity Protein 1 (Sp1) (AID 2282961). The following applies: HepG2 Sp1 cis-reporter transcription, actives raise or lower the signal. The method in brief:
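Endogenous Sp1 activity was gauged in human liver HepG2 cells bearing transfected reporter units under a cis-regulating promoter. After 24 h dosing, reporter mRNA was quantified by RT-PCR with capillary electrophoresis, and activity fitted bidirectionally versus DMSO.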

The nature of assay [17]: ATG_SREBP_CIS: Attagene CIS-FACTORIAL HepG2 Assay for human Sterol Regulatory Element Binding (SREBP) (AID 2282962). The following applies: HepG2 Attagene cis-factorial SREBP reporter, mRNA; actives raise or lower the signal. The method in brief:
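Twenty-four hours after chemical dosing of transfected HepG2 cultures, reporter RNA was converted to cDNA, amplified, end-labelled with 6-FAM and resolved by capillary electrophoresis. Responses were fitted relative to DMSO.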

The target in assay [18] is Signal transducer and activator of transcription 3 (Homo sapiens) (UniProt P40763). The assay can be described thus: ATG_STAT3_CIS: Attagene CIS-FACTORIAL HepG2 Assay for human Signal Transducer and Activator of Transcription 3 (STAT3) (AID 2282963). The following applies: HepG2, Attagene cis-factorial STAT3 reporter transcription; actives raise or lower the signal. The method in brief: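 After a 24 h compound incubation, total RNA from MRTU-transfected HepG2 cells was converted to cDNA and reporter sequences PCR-amplified, labelled and profiled by capillary electrophoresis. Gain and loss of signal were referenced to DMSO.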

Assay [19] in a line: ATG_TCF_b_cat_CIS: Attagene CIS-FACTORIAL HepG2 Assay for human T-Cell-Factor with beta-catenin (TCF/b-cat) (AID 2282965). As to conditions: HepG2 TCF/beta-catenin cis-reporter transcription, actives raise or lower the signal. The procedure, abridged: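 Endogenous transcription factor activity is captured through cis-promoter reporter constructs transiently introduced into human HepG2 liver cells. Induced reporter mRNA is measured after 24 h and fitted bidirectionally relative to DMSO.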

The nature of assay [20]: ATG_TA_CIS: Attagene CIS-FACTORIAL HepG2 Assay for human TA Basal Promoter (AID 2282964). The following applies: HepG2 Attagene CIS-factorial TA basal promoter reporter; actives raise or lower the signal. The method in brief: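 Background internal-marker endpoint from a 52-component HepG2 cis-reporter panel. Cells treated 24 h; reporter transcripts quantified via RT-PCR and CE fluorescence against DMSO baseline.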

Chain of Bile acid receptor (Homo sapiens) (Q96RI1 whole entry, looked up, the tested form may be a part): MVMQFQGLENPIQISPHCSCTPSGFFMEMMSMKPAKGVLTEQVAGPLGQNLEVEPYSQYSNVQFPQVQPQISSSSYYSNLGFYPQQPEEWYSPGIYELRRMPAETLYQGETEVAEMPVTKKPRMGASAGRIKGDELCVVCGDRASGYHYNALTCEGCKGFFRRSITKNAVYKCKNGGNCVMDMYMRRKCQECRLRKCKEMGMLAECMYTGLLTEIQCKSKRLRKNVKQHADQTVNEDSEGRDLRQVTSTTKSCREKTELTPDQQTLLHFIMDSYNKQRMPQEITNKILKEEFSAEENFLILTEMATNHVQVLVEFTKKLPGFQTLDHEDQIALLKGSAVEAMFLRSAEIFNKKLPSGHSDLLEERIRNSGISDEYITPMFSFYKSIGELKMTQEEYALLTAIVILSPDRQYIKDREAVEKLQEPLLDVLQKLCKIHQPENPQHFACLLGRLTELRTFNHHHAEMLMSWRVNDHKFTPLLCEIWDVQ
Chain of Signal transducer and activator of transcription 3 (Homo sapiens) (P40763 whole entry, looked up): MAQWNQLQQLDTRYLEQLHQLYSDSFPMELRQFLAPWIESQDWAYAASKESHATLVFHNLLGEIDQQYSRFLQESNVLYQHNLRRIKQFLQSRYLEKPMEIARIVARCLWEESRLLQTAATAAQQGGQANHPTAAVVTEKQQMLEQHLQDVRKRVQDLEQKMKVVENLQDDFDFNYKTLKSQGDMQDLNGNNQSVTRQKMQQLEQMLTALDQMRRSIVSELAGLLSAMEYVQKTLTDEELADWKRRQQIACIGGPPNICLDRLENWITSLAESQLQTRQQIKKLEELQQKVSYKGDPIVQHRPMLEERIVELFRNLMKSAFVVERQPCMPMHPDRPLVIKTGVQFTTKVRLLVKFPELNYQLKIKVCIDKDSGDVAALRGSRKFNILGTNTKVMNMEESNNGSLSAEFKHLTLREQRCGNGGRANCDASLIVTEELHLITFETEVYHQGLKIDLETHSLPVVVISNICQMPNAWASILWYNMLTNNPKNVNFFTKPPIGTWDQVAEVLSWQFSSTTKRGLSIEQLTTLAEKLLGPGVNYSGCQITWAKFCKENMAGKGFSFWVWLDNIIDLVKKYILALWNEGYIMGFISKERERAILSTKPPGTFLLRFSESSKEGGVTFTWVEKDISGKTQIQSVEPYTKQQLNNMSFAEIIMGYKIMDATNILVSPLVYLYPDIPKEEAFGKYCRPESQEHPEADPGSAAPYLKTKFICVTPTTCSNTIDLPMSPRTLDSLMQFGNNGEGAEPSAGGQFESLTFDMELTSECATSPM
Chain of Heat shock factor protein 1 (Homo sapiens) (Q00613 whole entry, looked up): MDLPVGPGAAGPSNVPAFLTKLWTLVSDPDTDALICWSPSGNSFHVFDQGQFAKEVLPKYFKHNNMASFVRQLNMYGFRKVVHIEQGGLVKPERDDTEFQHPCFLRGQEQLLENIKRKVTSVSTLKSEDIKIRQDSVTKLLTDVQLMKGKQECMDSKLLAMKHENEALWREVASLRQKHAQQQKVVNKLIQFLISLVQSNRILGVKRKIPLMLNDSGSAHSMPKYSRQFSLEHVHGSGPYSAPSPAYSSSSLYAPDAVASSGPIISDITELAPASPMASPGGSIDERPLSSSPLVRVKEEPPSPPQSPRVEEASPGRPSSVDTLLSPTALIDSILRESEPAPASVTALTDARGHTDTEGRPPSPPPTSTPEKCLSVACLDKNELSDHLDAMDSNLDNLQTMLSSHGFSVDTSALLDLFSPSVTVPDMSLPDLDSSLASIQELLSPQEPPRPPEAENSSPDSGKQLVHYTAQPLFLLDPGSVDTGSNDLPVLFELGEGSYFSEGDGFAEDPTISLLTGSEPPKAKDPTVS
Chain of Hepatocyte nuclear factor 6 (Homo sapiens) (Q9UBC0 whole entry, looked up): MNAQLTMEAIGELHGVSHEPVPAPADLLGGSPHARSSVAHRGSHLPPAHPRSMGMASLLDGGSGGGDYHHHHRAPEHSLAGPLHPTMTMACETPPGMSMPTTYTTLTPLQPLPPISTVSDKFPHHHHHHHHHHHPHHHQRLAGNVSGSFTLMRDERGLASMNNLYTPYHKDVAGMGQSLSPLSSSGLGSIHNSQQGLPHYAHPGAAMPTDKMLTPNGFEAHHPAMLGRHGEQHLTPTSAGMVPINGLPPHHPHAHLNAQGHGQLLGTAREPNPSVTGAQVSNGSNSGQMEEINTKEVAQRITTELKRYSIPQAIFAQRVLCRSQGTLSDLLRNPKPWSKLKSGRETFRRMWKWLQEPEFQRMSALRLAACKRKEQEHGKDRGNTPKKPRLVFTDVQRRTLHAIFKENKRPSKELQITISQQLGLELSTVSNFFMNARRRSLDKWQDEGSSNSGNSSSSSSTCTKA
Chain of Paired box protein Pax-6 (Homo sapiens) (P26367 whole entry, looked up): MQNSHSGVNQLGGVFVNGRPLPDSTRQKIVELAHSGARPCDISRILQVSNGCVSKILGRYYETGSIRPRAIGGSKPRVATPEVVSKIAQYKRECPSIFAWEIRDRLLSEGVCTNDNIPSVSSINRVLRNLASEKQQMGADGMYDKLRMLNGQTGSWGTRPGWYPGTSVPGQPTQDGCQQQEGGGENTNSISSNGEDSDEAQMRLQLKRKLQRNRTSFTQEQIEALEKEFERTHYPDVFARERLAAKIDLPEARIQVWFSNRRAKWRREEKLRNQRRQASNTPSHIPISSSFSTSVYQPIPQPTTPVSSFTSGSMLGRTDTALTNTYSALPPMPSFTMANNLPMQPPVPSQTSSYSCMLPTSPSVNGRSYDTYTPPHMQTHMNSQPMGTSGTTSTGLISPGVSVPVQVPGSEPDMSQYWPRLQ
Chain of Hypoxia-inducible factor 1-alpha (Homo sapiens) (Q16665 whole entry, looked up): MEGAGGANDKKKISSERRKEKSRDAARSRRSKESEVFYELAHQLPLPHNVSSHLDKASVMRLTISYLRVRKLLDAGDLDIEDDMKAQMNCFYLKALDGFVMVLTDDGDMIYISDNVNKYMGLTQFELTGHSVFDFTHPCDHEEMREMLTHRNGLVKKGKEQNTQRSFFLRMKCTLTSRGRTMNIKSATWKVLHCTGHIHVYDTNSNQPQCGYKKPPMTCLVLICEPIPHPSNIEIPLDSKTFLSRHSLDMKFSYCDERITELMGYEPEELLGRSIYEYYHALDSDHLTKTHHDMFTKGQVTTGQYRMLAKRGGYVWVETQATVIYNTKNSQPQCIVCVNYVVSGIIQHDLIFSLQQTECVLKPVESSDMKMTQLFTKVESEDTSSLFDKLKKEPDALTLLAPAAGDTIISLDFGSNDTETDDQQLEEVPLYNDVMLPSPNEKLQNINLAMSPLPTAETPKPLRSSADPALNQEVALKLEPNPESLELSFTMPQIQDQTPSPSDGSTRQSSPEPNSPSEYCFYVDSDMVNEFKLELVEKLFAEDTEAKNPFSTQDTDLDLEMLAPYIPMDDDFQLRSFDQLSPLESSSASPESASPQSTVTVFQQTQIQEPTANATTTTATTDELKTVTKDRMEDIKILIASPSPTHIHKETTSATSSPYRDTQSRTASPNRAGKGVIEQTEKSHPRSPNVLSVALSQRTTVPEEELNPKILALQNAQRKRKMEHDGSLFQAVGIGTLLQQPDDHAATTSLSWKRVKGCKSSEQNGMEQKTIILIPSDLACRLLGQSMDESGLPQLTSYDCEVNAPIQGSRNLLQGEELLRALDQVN
Chain of Transcription factor Sp1 (Homo sapiens) (P08047 whole entry, looked up): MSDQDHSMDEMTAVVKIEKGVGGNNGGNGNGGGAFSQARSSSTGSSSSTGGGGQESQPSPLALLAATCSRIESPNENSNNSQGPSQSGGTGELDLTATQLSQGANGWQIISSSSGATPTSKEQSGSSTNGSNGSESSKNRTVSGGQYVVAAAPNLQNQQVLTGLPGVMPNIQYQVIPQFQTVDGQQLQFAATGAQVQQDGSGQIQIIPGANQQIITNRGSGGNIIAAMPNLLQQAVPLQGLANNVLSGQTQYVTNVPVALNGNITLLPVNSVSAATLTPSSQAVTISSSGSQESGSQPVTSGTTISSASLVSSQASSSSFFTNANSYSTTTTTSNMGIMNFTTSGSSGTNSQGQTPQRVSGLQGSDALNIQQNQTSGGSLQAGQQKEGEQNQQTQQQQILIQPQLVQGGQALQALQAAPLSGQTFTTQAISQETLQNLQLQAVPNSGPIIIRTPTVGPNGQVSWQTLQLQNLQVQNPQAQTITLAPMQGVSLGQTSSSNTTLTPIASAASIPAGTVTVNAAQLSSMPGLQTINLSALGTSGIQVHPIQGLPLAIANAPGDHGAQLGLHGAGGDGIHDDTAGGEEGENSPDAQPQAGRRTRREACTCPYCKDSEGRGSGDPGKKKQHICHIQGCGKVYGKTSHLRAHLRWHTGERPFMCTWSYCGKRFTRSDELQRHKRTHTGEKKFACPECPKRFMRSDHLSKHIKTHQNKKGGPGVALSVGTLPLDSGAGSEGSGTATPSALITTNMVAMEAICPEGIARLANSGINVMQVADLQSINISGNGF

As for `CCCCCCCCCCCCSC`, the compound was classed as inactive in [1], in [2], in assay [3], in assay [4], in [5] and in assay [6]. The outcome in assay [7], in [8], in [9], in assay [10], in assay [11] and in [13] was inactive. In addition, the compound was called inactive in assay [14], in assay [15], in [16], in assay [17], in assay [18] and in [19]. In addition, the AC50 (in general, the concentration at which the activity in the assay is half-maximal) in [12] was 27.3 µM (active).

`Cc1c(Cl)c(=O)oc2cc(O)ccc12`: the compound was called inactive in [1], in assay [2], in assay [3], in assay [4], in assay [5] and in assay [6]. The compound was called inactive in assay [7], in [8], in assay [9], in assay [11], in assay [13] and in assay [14]. Further, the result in assay [15], in assay [18], in assay [20] and in assay [19] was inactive. Also, the AC50 in assay [10] was 37.3 µM (active); in assay [12] it was 70.3 µM (active); in assay [16], 26.8 µM (active); in assay [17], 120 µM (active).

With `C=CC(=O)OCCn1c(=O)n(CCOC(=O)C=C)c(=O)n(CCOC(=O)C=C)c1=O`, the AC50 in assay [1] was 24.4 µM (active); in assay [2], 33.4 µM (active); in assay [3], 13 µM (active); in assay [6], 16.8 µM (active); in assay [8], 54.2 µM (active); in assay [9], 9.48 µM (active). For the same compound, the AC50 in assay [11] was 15.7 µM (active); in assay [16], 8.63 µM (active); in assay [18], 27 µM (active); in [19], 9.02 µM (active). Also, the result in assay [4], in assay [5], in assay [7], in assay [10], in assay [12] and in assay [13] was inactive. For the same compound, the result in assay [14], in [15] and in [17] was inactive.
